The record followed here is PubChem BioAssay (NCI).

Several values for one entry are separate records, joined by “and”; a condition that tells them apart may be missing. Equal entries are not always repeated. About 83,000 compounds went through this panel and 20% of them were active in at least one assay; those are over-represented in the sample as a whole.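 Single-dose data. Exposure time 48 hours. Values below 10 considered active.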 Activity calls are given as the source filed them.

For this assay, the system named is MDA-MB-468 breast. Put plainly: NCI-60 one-dose screen, 48 h (100 = growth as untreated, 0 = no growth, -100 = all killed). To be noted: 10 µM unless noted.
For the compound `COc1ccc2[nH]c(O)c(/C=c3/cc4c(c(-c5cc(OC)c(OC)c(OC)c5)n3)=Nc3ccccc3-4)c2c1`, the growth is 49.7% (inactive).

Consider `COc1cc(OC)cc(N2CCN(C(=O)Nc3nc4cc(F)ccc4nc3OC)CC2)c1`, for which the growth was -5.78% (active). In the case of `CNC(=O)c1cn(C2CC2)c2cc(N3CCN(C(=O)c4cc(OC)c(OC)c(OC)c4)CC3)c(F)cc2c1=O`, the growth was 103% (inactive). For the compound `COc1ccc(C2=NN(C(C)=O)C(c3ccc(Oc4ccnc5cc(Cl)ccc45)c(OC)c3)C2)cc1` (stereo not given), the growth was 54% (inactive). For the compound `CCCCOC(=O)c1cccc([N+](=O)[O-])c1`, the growth was 101% (inactive).

For `Cc1cc(N2CCN(c3ccnc4cc(Cl)ccc34)CC2)nc(NC2CCCCC2)n1`, the growth is -5.23% (active). In the case of `C1=C(N2CCCC2)CCC1` it was 96.2% (inactive); in that of `COc1ccc(-c2cnc3c(-c4cccc5ncccc45)cnn3c2)cc1`, 57.1% (inactive); in that of `CCCCCCCC/C=C/CCCCCCCC1=NC(C)(C)CN1CC(C)O` (stereo not given), 46.7% (inactive). With `C=C1C(=O)O[C@H]2[C@H]1CC/C(COC(=O)NCc1cn(C)c3ccccc13)=C\CC[C@@]1(C)O[C@@H]21`, the growth was -38.4% (active). On to `COc1cc(/C=C/C(=O)c2cc(OC)c(OC)c(OC)c2)ccc1Oc1nc2c(c(=O)n(C)c(=O)n2C)n1C`, for which the growth was -72% (active).

Consider `Cc1ccccc1Nc1nc2nonc2nc1Nc1cccc(C)c1C`, for which the growth was 12.3% (inactive). With `CCCCOC1NC(=O)NC(=O)C1(F)C(=O)OCC` (stereo not given), the growth was 93.8% (inactive) and 101% (inactive). Consider `COc1cc(-c2nc(/C=C3/C(=O)Nc4ccccc43)c3ccccn23)cc(OC)c1OC`, for which the growth is 87.9% (inactive). For `COc1ccc2nc(-c3ccc(-n4cncc4-c4ccc(OC)c(N)c4)cc3)sc2c1`, the growth was 114% (inactive).

In the case of `CCN1CCN(c2nc3ccccc3c3c(=O)c4cc(F)ccc4sc23)CC1`, the growth is 70.9% (inactive). As for `NS(=O)(=O)c1ccc(C(=O)N=Nc2c(O)[nH]c3c(F)cccc23)cc1`, the growth was 96.3% (inactive). For `O=[N+]([O-])c1ccc(C=C2C(Cl)=C(Cl)C(Cl)=C2Cl)cc1`, the growth was 48.3% (inactive).

For the compound `Cc1cc2nc3c4cc(Cl)ccc4n(CC(=O)NCCN(C)C)c3nc2cc1C`, the growth is 60.6% (inactive). In the case of `COc1ccc([C@H]2[C@H](O)C(=O)N2c2cc(OC)c(OC)c(OC)c2)cc1Cl` it was 10.9% (inactive); in that of `O=C(NC(=S)Nc1cccc(NC(=S)NC(=O)c2ccccc2)c1)c1ccccc1`, 98.5% (inactive); in that of `CO[C@H]1CC[C@@]2(C)C(=CC[C@H]3[C@@H]4C[C@H](O)C[C@@]4(C)CC[C@@H]32)C1`, -12.8% (active). In the case of `O=C(Nc1cccc(Cl)c1)OCC(COC(=O)Nc1cccc(Cl)c1)(COC(=O)Nc1cccc(Cl)c1)[N+](=O)[O-]`, the growth is 16.5% (inactive).

In the case of `COc1cc(-c2nc(Nc3nc4ccccc4s3)[nH]c(=O)c2C#N)cc(OC)c1O`, the growth was 105% (inactive). The figure for `O=C(Nc1ccc(-n2cc(-c3ccncc3)c(-c3ccc(Cl)c(O)c3)n2)cc1)c1cc(Cl)cc(Cl)c1` is 57.6% (inactive). In the case of `COc1cc2oc(-c3cccc(NC(=O)c4cccc(Br)c4)c3)cc(=O)c2c(OC)c1OC` it was 66.8% (inactive); in that of `CCC(CC)n1c(C)cc(=O)n1C(CC)CC`, 91.2% (inactive). Turning to `COc1cc2c(c(OC)c1OC)C(=O)CC(c1cccc(NC(=O)c3ccc(Br)cc3)c1)O2` (stereo not given), the growth is 12.1% (inactive). On to `COc1cc(/C=N/NC(=O)c2cnn3c2NC(c2ccccc2)C3)ccc1OC1CCCC1` (stereo not given), for which the growth is 23.3% (inactive).

`CCCC/C=C/[C@@H]1C[C@H]1CCO`: the growth is 96.1% (inactive). On to `CC(C)(CCN=C(N)Nc1ccccn1)c1ccc(C(F)(F)F)cc1`, for which the growth was 3.96% (active). `CC(=O)Nc1cccc(Cl)c1C`: the growth is 103% (inactive). As for `Cc1cc(C)n(CC(=O)Nc2ccc(-c3nc4ccccc4s3)cc2)n1`, the growth is -3.57% (active). Regarding `C#CCN1C(=O)c2ccccc2N(CC#C)C12CCN(Cc1cn(CC(=O)Nc3ccccc3C(N)=O)nn1)CC2`, the growth is 72.6% (inactive). As for `O=C(/C=C/c1ccc(Cl)cc1)c1ccc(Nc2nc(NCCO)nc(Nc3ccc(Cl)cc3)n2)cc1`, the growth is 68.4% (inactive). Regarding `CCn1c(SCC(=O)Nc2cccc(C(=O)/C=C/c3cc(OC)c(OC)c(OC)c3)c2)nc2ccccc2c1=O`, the growth was 31.8% (inactive). In the case of `CN(Cc1ccccc1)c1nc(Cl)c(C2CC(c3ccc(F)cc3)=NN2C=O)s1` (stereo not given), the growth was 77.5% (inactive). For `CCOc1ccc(C2N(c3cc(OC)c(OC)c(OC)c3)C(=O)C2(F)F)cc1` (stereo not given), the growth was 34.9% (inactive). As to `COC(=O)c1ccc2c(c1)Oc1ccc(Cl)cc1-c1cc(C)nn1-2`, the growth was 87% (inactive). `COc1ccc(-c2nn(-c3cccc(Cl)c3)cc2-c2cc(-c3ccccc3)[nH]c(=O)c2C#N)cc1`: the growth is 16.4% (inactive).
